Laboratory results from PubChem BioAssay AID488841 (Sanford-Burnham Center for Chemical Genomics, 2010).
Screen size: about 1,400 compounds; about 380 (27%) were called active.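 Rule for the calls: active = mean inhibition above 50% across duplicate retests at 10 µM; inactive = the rest.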 The list shows a part of the results.

Assay: inhibition of NALP1/ASC/caspase-1 reporter signal in yeast, confirmation, NALP1 inhibitor project, S. cerevisiae, luminescence, single concentration (AID 488841);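 note: plate controls were DMSO in galactose medium for no effect and cells in plain SD medium for full effect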
Details: S. cerevisiae NALP1/ASC/Caspase-1 reporter, beta-gal luminescence; at 10 µM; hits give high values

inhibition, inactive:
CC(C)(CN1CCN(Cc2ccccc2)CC1)NS(=O)(=O)c1ccc(Cl)cc1 42.2%
COC(=O)c1ccccc1NC(=O)C1CCN(C(=O)c2cc(OC)cc(OC)c2)CC1 20.4%
O=C(Oc1ccc(/C=N/NC(=O)c2ccccc2O)cc1)c1ccccc1 30.9%
CC1CN(C(=O)Nc2ccc3c(c2)OCO3)CC(C)O1 (configuration not stated) 30.4%
C(#Cc1ccc(C#CCN2CCCC2)cc1)CN1CCCC1 17.6%
CN(C)CCN(Cc1ccccc1)c1nccc(N(C)C)c1C#N 25.1%
CC(C)C(=O)N(Cc1ccccc1)c1ccccn1 19.8%
O=C(O)C1C2C=CC(C2)C1C(=O)NCc1ccc(Cl)c(Cl)c1 (configuration not stated) 33.5%
N/C(Cc1ccccc1)=N\OC(=O)c1cccc2ccccc12 39.9%
Cc1cccc(C)c1NC(=O)C(Cl)C(=O)c1ccccc1 (configuration not stated) 12.7%
Oc1c(Br)cc(Br)cc1C=Nc1cccnc1 36.4%
O=C(/C=C/c1ccccc1)/C=C/c1ccccc1 47.8%
CCOC(=O)c1c(C)c(C(=O)NCCCOC(C)C)c(C)n1C 26.2%
O=C(OCCN1CCCCC1)c1cc2ccccc2o1 22.6%
CN(C)CCCN(C(=O)c1sc2ccccc2c1Cl)c1nc2ccc(F)cc2s1 45.3%
CCOC(=O)CCCNC(=O)COC(=O)c1ccc(O)cc1 23.1%
O=C(NCC1CCCO1)C(c1cccs1)N(Cc1cccs1)C(=O)Cn1nnc(-c2cccs2)n1 (configuration not stated) 28.1%
CN(C)c1ccc(N/C=C/C(=O)c2ccccc2)cc1 35.4%
Cc1nc(-c2ccccc2)sc1C(=O)CSc1ccccc1 42%
COc1cc(CNC2CCCCCCC2)cc(Br)c1OCC#N 38.8%
COC(=O)c1ccccc1SC1CC(=O)N(c2cccc(C)c2)C1=O (configuration not stated) 34%
COc1ccccc1NC1=C(N2CCCCC2)C(=O)c2ccccc2C1=O 49.1%
Cc1ccc(-c2cc(NC(=O)CSc3n[nH]c(N)n3)n(-c3ccccc3)n2)cc1 24.2%
O=S(=O)(/N=C/c1c(O)ccc2ccccc12)c1cccs1 29.8%
CC1CCN(Cc2ccc(-c3nn[nH]n3)cc2)CC1 21.2%
Cc1ccc2nc(N(CCCN(C)C)C(=O)CCc3ccccc3)sc2c1 46.8%
C/C(=N/Nc1ccc([N+](=O)[O-])cc1)c1ccc(C)cc1C 49%
OC(CNCCC1C=Nc2ccccc21)Cn1c2ccc(Cl)cc2c2cc(Cl)ccc21 (configuration not stated) 40.7%
COc1ccc(N=c2cc(-c3ccc(OC)cc3)oc3ccccc23)cc1 49.6%
COc1ccc2cnn(-c3ccc(C)cc3)c(=O)c2c1OC 36.9%
CCCCOc1ccc(CSC2=NCCN2)cc1[N+](=O)[O-] 43.9%
CCOc1ccc(NC(=O)/C=C/c2ccccc2)c([N+](=O)[O-])c1 31.1%
Cn1cc(C(=O)NCc2ccc(F)cc2)c(=O)c2cc(S(=O)(=O)N3CCCCC3)ccc21 32.6%
COc1ccc(CN2CCNC(=O)C2CC(=O)N(Cc2nccn2C)C(C)C)c(OC)c1 (configuration not stated) 14.8%
Oc1ccccc1C1N=C(c2ccccc2)NC(c2ccccc2)=N1 16.1%
CCCCC(C(=O)NC1CCCC1)N(Cc1ccco1)C(=O)Cn1nnc(-c2ccc(F)cc2)n1 (configuration not stated) 27.3%
O=C1Cc2ccccc2C(=O)N1OCc1ccc(Cl)cc1Cl 26.8%
COC(=O)C1(C(C[N+](=O)[O-])c2ccc(C)cc2)C(=O)NCC1c1ccco1 (configuration not stated) 29.4%
CCN(c1ccccc1)S(=O)(=O)c1cc(NC(=O)Nc2ccccc2C#N)ccc1Cl 17.4%
NC(C(=O)O)C1CC(Cl)=NO1 (configuration not stated) 24.8%
CC(=O)/C=C/n1c(=S)oc2ccccc21 6.85%
O=C(Nc1nc(-c2ccccn2)cs1)c1ccc(Cl)s1 24.1%
CC(OC(=O)Cc1c(F)cccc1Cl)C(=O)NCCC1=CCCCC1 (configuration not stated) 46.2%
COc1ccc(C(C)C)cc1S(=O)(=O)n1cnc(C)c1 18.5%
O=C(CCSCc1cccc(Cl)c1)NCCc1ccccc1 45.4%
CCOc1ccc(C(=O)NC(=S)Nc2ccccc2N2CCCCC2)cc1[N+](=O)[O-] 43.9%
Cc1ccc(N2C(=O)CC(Sc3ccccc3C(=O)O)C2=O)cc1 (configuration not stated) 40.4%
OC(COCc1ccc2c(c1)OCO2)CN1CCN(Cc2ccccc2)CC1 (configuration not stated) 32%
CN1CCc2cccc3c2[C@H]1Cc1ccc(O)c(O)c1-3 42.5%
CCOC(=O)/C=C/C(=O)Nc1nccs1 45.4%
O=C(COc1ccc(Br)cc1Br)NC(=S)Nc1cccc(CO)c1 29.1%
C1=CC2CC1CC2CN1CCN(Cc2ccccc2)CC1 (configuration not stated) 46.4%
Nc1c2c(nc3sc4c(c13)CCCC4)CCCCCC2 32.1%
COc1ccccc1C(=O)Nc1ccc(OCc2nnc3c4ccccc4c(C)nn23)cc1 36.5%
Cc1cc(N2CCOCC2)ccc1/C=C\[N+](=O)[O-] 41.6%
N#C/C(=C\c1ccc([N+](=O)[O-])o1)c1nc2ccccc2[nH]1 24.8%
COCC(=O)OCC(=O)Nc1cc(C(C)(C)C)nn1-c1ccccc1 25.4%
CC1=C(C(=O)Nc2ccc(Cl)cc2)C(c2ccncc2)C(C#N)=C(SCC(N)=O)N1 (configuration not stated) 32.1%
O=C(NC(=S)NCCCN1CCOCC1)c1ccc([N+](=O)[O-])cc1 40%
Cc1sc2nc(SCC(=O)NCc3ccco3)n(Cc3ccccc3)c(=O)c2c1C 24.6%
COc1ccccc1NS(=O)(=O)c1ccc(NC(=O)Cc2cccs2)cc1 31.7%
Cc1cccc(C)c1OCCNC(=O)CCC(=O)c1ccccc1 33.9%
NC(=O)C1(N2CCCCC2)CCN(Cc2nc(-c3cccs3)no2)CC1 37.5%
CCCCNC(=O)COC(=O)c1ccc(Cl)c(S(N)(=O)=O)c1 25.9%
O=C(/C=C/c1cccs1)c1cc(Br)ccc1OC(=O)N1CCOCC1 28.1%
c1cc2c3c(cccc3c1)NC1(CCCCCC1)N2 13.9%
Cc1cccc(N=C2NC(=O)/C(=C\c3cccs3)S2)c1 44%
O=C(C(Cc1ccccc1)n1cccc1)N1CCN(c2ccccc2)CC1 (configuration not stated) 46%
CCOC(=O)c1cc(-c2ccccc2)n(CC(=O)Nc2ccc(OC)c(OC)c2)c1C 25.8%
Clc1ccc(OCCCN2CCCC2)cc1Cl 39.5%
O=C(c1ccc(Br)o1)N(c1ccccn1)C1CCCCC1 41.8%
CC1=CCC2C(=O)N(Cc3ccccc3)C(=O)C2C1 (configuration not stated) 24.9%
Cc1cc(=O)oc2cc(OCC(=O)N3CCN(C(=O)c4ccco4)CC3)ccc12 21.1%
CCN(C(=O)c1ccco1)c1nnc(-c2ccc(OC)cc2)s1 38%
CCOc1cc(/C=N/NC(=O)c2nn(C)cc2Br)ccc1OCc1ccccc1Cl 20.8%

inhibition, active:
O=C(/C=C/c1ccccn1)c1ccc(Br)cc1O 67.5%
CN(C)c1ccc(/C=C/c2ccc3ccccc3[n+]2C)cc1 85.5%
O=C(Nc1cccc(O)c1)c1cc(-c2ccco2)on1 74.8%
COc1cc(/C=N/n2cnnc2)ccc1OCc1ccc(C)cc1 50.9%
COc1ccc(CNCC(O)(c2ccccc2)c2ccc(Cl)cc2)cc1 (configuration not stated) 57.9%
CCOc1ccccc1NC(=O)/C=C/C(N)=O 59.6%
O=C(NC(Nc1nc2ccc([N+](=O)[O-])cc2s1)(C(F)(F)F)C(F)(F)F)c1ccccc1Cl 99.5%
CCCOc1ccc(C(=O)C(CN2CCCC2)c2ccccc2)cc1 (configuration not stated) 50.8%
CNC(=O)c1nnsc1S(=O)(=O)c1ccc(Cl)cc1 86.2%
O=C1CSC(=S)N1c1cccc(O)c1 99%
COc1ccc(CCNCc2ccc(OCc3ccccc3)cc2)cc1 78.5%
CC(C)NC(=O)CSc1nc(-c2ccccc2)cs1 56.1%
Cc1onc(-c2ccccc2Cl)c1C(=O)N1C=CC(C(F)(F)F)=NCC1 65.7%
CCOc1ccc(S(=O)(=O)N2c3ccccc3CC2C)cc1 (configuration not stated) 54.5%
Cc1ccc(C(C[N+](=O)[O-])c2c(C)[nH]n(-c3ccccc3)c2=O)cc1 (configuration not stated) 78.1%
CCOc1ccccc1C(=O)Nc1cnn(Cc2ccc(F)cc2)c1 57.7%
Cc1ccc(C(=O)c2c(NC(=O)c3ccncc3)sc3c2CCCC3)cc1 51%
O=C(NCc1ccco1)c1cnn2c1NC(c1ccc(Br)cc1)CC2C(F)(F)F (configuration not stated) 50.6%
O=C(Nc1ccccc1)N1CCc2ccccc2C1 62%
CCOC(=O)Nc1cccc(Nc2ccccc2)c1 52.2%
CN1CCc2cccc3c2[C@@H]1Cc1ccc(O)c(O)c1-3 71.3%
CCC(=O)Nc1cccc(-c2nc3ccccc3o2)c1 69.3%
COC(=O)c1ccccc1NC(=O)C1CCCN(S(=O)(=O)c2ccc(OC)cc2)C1 (configuration not stated) 66.3%
COc1ccc(CC2(C)OC(c3ccc(C)cc3)=NN2C(C)=O)cc1 (configuration not stated) 55.5%
Cc1ccc(C(=O)O)cc1N=Cc1cc(Br)cc(Br)c1O 59%
CCOC(=O)COc1ccc2ccccc2c1/C=C/[N+](=O)[O-] 99.7%
O=c1sc(Nc2ccccc2)nc2ccsc12 78.8%
